MITF inh: MITF inhibitors, primary screen, biochemical, AlphaScreen, human; Microphthalmia-associated transcription factor (Homo sapiens), O75030; AlphaScreen MITF homodimerization, bead proximity signal; 650,000 compounds, 0.91% hits; inhibition, % at 2.6 µM; in the data active = inhibition above about 50%;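 note: 0% = vehicle wells with protein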
Target sequence (O75030 whole entry, looked up): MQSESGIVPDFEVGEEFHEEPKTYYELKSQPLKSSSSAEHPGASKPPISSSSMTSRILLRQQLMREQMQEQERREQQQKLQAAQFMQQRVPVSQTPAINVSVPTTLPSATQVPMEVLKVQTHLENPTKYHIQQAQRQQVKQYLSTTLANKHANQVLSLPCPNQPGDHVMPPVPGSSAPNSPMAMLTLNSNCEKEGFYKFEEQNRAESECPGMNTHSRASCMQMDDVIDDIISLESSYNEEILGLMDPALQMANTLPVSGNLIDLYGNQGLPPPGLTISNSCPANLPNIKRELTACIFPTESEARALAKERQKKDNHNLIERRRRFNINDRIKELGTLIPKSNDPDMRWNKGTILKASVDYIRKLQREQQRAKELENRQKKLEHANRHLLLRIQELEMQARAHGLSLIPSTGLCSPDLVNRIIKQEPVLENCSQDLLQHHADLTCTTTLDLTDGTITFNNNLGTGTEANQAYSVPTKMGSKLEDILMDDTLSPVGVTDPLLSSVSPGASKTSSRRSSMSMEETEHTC
GPR151 ag: activators of human GPR151, primary screen, cell-based, PathHunter beta-arrestin, luminescence. G-protein coupled receptor 151 (Homo sapiens), Q8TDV0. activation, % at 11.2 µM. 650,000 compounds, 1% hits. PathHunter beta-arrestin GPR151 cells. AID 1508602, 2020; in the data active = activation above about 4.9%;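 note: 0% = median of compound wells and 100% = cells with positive control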
TEAD-YAP block: TEAD-YAP interaction inhibition, primary screen, TEAD-YAP interaction inhibitor project, luminescence, HEK-TIYL cells; TEAD-Gal4/YAP UAS-luciferase luminescence; inhibition, % at 9.12 µM; 640,000 compounds, 1.4% hits; in the data active = inhibition above about 32%;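 note: 0% = median of test compound wells and 100% = reference inhibitor wells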
FBW7 act: FBW7 E3 ligase activators, primary screen, biochemical, AlphaScreen, human; normalized activity (activation), % at 26.1 µM; 650,000 compounds, 0.13% hits; F-box/WD repeat-containing protein 7 (Homo sapiens), Q969H0; AlphaScreen FBW7–phospho-cyclin E peptide binding, activator screen; in the data active = normalized activity above about 1.9%;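 note: purified mutant Fbw7 with reduced substrate affinity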
MITF confirm: MITF inhibitors, retest of hits, confirmation, biochemical, AlphaScreen, triplicate | shares compounds with MITF inh | AlphaScreen MITF homodimerization, biotin/His-MITF beads | inhibition, % at 2.6 µM | 4,700 compounds, 16% hits | AID 1259372, 2018;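 active = inhibition above a cutoff derived from the DMSO control wells, cut at about 28% in these data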;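 note: 0% = MITF dimer wells with DMSO only; inhibitors lower the bead chemiluminescence by keeping MITF from dimerizing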
AlphaScreen DR: AlphaScreen optical interference compounds, dose response, counter-screen, biochemical, HTS; shares compounds with MITF inh; AlphaScreen optical interference counterscreen, cell-free; IC50, µM; 480 compounds, 6% hits; AID 1259373, 2018; call rule not given here
AS interf ctr: AlphaScreen optical interference compounds, counter-screen for MITF inhibitor project, biochemical, triplicate | shares compounds with MITF inh | LysRS AlphaScreen counterscreen, signal interference | inhibition, % at 2.6 µM | 4,700 compounds, 7.6% hits;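 active = inhibition above a cutoff derived from the DMSO control wells, cut at about 30% in these data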
* = called active by the depositor; / = no result given. Hits are enriched below; roughly 3.5% of the tested compounds scored in any of these assays.

SMILES	MITF inh	GPR151 ag	TEAD-YAP block	FBW7 act	MITF confirm	AS interf ctr	others
c1ccc(Nc2nc(-c3csc4ccccc34)nc3nc[nH]c23)cc1	-3.2	1.4	3.5	-0.1	/	/
COc1ccc(CN2CCN(CC3CC4C=CC3C4)CC2)c(OC)c1 (stereo not given)	72.0*	1.5	0.9	-0.4	5.1	-1.0
COc1cc(OC)cc(C(=O)N2CCN(Cc3ccccn3)CC2)c1	57.4*	-0.6	-6.1	0.3	14.7	18.0
O=[N+]([O-])c1cccc(-c2nnc(-c3cccc(S(=O)(=O)N4CCOCC4)c3)o2)c1	2.1	-0.8	-4.2	-0.1	/	/
COc1ccc(CN2CCN(Cc3ccc(C(F)(F)F)cc3)CC2)c(OC)c1OC	78.0*	-0.7	1.0	-0.1	10.4	13.5
Cc1ccc2nc(/N=C/c3cc([N+](=O)[O-])cc([N+](=O)[O-])c3O)sc2c1	51.2*	-3.4	20.9	0.3	-2.8	1.8
COc1ccc(/C=C(\C#N)C(=O)NCc2ccc(F)cc2)c(OC)c1OC	3.2	0.5	-0.8	0.0	/	/
O=C(O)c1nsnc1C(O)C(O)C(=O)O (stereo not given)	68.0*	-0.6	-1.4	-0.2	-6.8	1.4
COc1ccc(NC(=O)CCC(=O)OCC(=O)c2ccc(Cl)c(Cl)c2)cc1	61.6*	1.3	13.4	0.0	14.3	16.2
Cc1cc(C)n(CCNC2CCN(c3cccc(NC(=O)C4CC4)c3)CC2)n1	-3.7	-1.1	-13.4	-0.1	/	/
S=c1[nH]nc(-c2ccncc2)n1/N=C/C=C/c1ccco1	70.0*	0.5	1.7	-0.3	79.9*	15.7	AlphaScreen DR=>6.48
COc1ccc(CN2CCN(Cc3ccc(C)cc3)CC2)c(OC)c1	79.0*	-1.3	-15.3	-0.6	0.5	9.0
COc1cccc(C(=O)N2CCN(Cc3ccccn3)CC2)c1	92.2*	-0.5	-8.3	0.1	-11.0	1.3
O=P(O)(O)C(Sc1ccc(Cl)cc1)P(=O)(O)O	96.3*	1.8	/	-0.2	105.9*	-8.1	AlphaScreen DR=>6.48
CCOC(=O)c1cnc2ccccc2c1Nc1ccc(C)c(C)c1	54.4*	-0.9	-10.8	-0.1	-10.7	-7.9
CC(O)CNC(=O)C1CCN(Cc2ccc(OCc3ccccc3)cc2)CC1 (stereo not given)	33.6	0.6	-13.7	0.6	/	/
Cc1cccc(C)c1OCCCCN1CCNCC1	64.4*	1.0	6.8	0.3	5.4	1.8
O=C(CN1CCCC1)Nc1ccccc1N1CCCCC1	62.4*	-0.7	-2.3	-0.1	9.0	13.8
O=C(CCCn1c(SCC(=O)NC2CCCC2)nc2ccccc2c1=O)NCCCN1CCOCC1	56.8*	-0.4	-5.4	0.5	-15.6	-7.5
C=CCOc1ccccc1CNC1CCN(Cc2ccccc2)CC1	52.7*	-1.4	3.6	-0.1	14.1	18.1
COc1ccc(OC)c(CNc2cccc(C)c2)c1	64.1*	2.0	5.5	-0.2	15.3	21.8
CCOc1ccccc1-n1c(O)c(/C=C2\C=CC=N2)c(=O)[nH]c1=O	12.9	0.4	24.4	0.0	/	/
COCCOC(=O)CSc1ncn[nH]1	2.2	0.3	1.7	-0.1	/	/
CCOc1ccc2nc(NC3=NC(C)(C)CC(C)=N3)nc(C)c2c1	-0.9	-0.7	27.9	-0.1	/	/
O=C(Cc1cscn1)NCc1nc(NCCCc2ccccc2)c2ccccc2n1	6.3	-0.5	22.5	0.2	/	/
SMILES	MITF inh	GPR151 ag	TEAD-YAP block	FBW7 act	MITF confirm	AS interf ctr	others
O=C(NCc1ccco1)C1CC12CCN(C(=O)c1cc(-c3ccccc3)no1)CC2 (stereo not given)	12.8	2.0	-12.1	0.0	/	/
COc1ccc(C(=O)NC(=S)Nc2ccc(NC(=O)C(C)C)cc2)cc1	12.8	0.6	7.8	0.3	/	/
O=C(N1CCN(Cc2ccccc2)CC1)C12CC3CC(CC(O)(C3)C1)C2	53.0*	1.0	-3.1	-0.1	12.6	10.0
CC1CCCC(OC(=O)c2ccc([N+](=O)[O-])cc2)C1 (stereo not given)	-17.4	-0.8	0.8	-0.1	/	/
Cc1ccccc1C(=O)Nc1c2c(nn1-c1ccc([N+](=O)[O-])cc1)CSC2	61.2*	1.1	-3.9	0.0	1.9	8.6
O=C(CC(NCc1ccccn1)C(=O)O)Nc1ccc(Oc2ccccc2)cc1 (stereo not given)	90.5*	1.7	1.7	-0.4	95.2*	100.3*
COc1ccc(-c2n[nH]c(=S)n2/N=C/c2cc(OC)ccc2OC)cc1	55.2*	0.6	9.8	0.1	-13.6	6.1
C/C(=N\NC(=O)Cc1cc(=O)[nH][nH]1)c1ccco1	59.5*	-0.9	7.4	-0.3	55.5*	4.4	AlphaScreen DR=>6.48
Cc1cc(=O)oc2c3c(ccc12)OCN(c1ccc(F)cc1)C3	1.4	-1.6	2.9	0.0	/	/
O=C(NC1CCCCC1)N1CCN2C(=O)[C@@H]3CCCN3C(=O)[C@H]2C1	82.1*	0.9	7.6	0.2	70.6*	-11.8	AlphaScreen DR=>6.48
COc1ccc2nc(N3CCC(NCC(C)C)CC3)nc(C)c2c1	-35.1	-1.8	-5.3	0.3	/	/
COc1ccc(Cn2c(-c3nonc3N)nc3ccccc32)cc1	0.4	1.3	-5.6	0.1	/	/
CC(=O)Oc1cc(-c2coc3cc(OC(C)=O)c(OC(C)=O)c(OC(C)=O)c3c2=O)cc(OC(C)=O)c1OC(C)=O	73.2*	-1.9	8.4	-0.2	3.0	-5.8
COc1ccc(N2C(=O)c3ccc(NC(C)=O)cc3C2=O)cc1	4.9	1.2	4.6	0.1	/	/
COc1ccc(N(C(=O)/C=C/c2ccccc2)C2=CC3CCC(C2)N3C)cc1 (stereo not given)	56.2*	-2.7	-32.9	0.2	9.0	11.0
O=C(c1ccc([N+](=O)[O-])cc1)N1CCN(Cc2ccccn2)CC1	64.0*	-0.2	3.0	0.0	-10.1	-5.3
C=CCOC(=O)COc1ccc2c(CC)cc(=O)oc2c1	76.2*	-1.1	-1.5	0.1	7.8	7.3
COC(=O)N/N=C\c1ccc(OC(=O)c2ccco2)cc1	4.5	-4.1	-1.8	0.7	/	/
O=C1OC(CNS(=O)(=O)c2ccccc2Cl)CN1c1ccc(Cl)c(Cl)c1 (stereo not given)	-2.5	1.3	6.0	0.0	/	/
c1ccc(CSc2ccc(-c3ccccn3)nn2)nc1	86.4*	-1.5	-10.4	-1.9	96.3*	100.3*
NC(=O)C1CCN(C(=O)/C=C/c2ccc([N+](=O)[O-])cc2)CC1	20.0	4.2	-3.5	0.0	/	/
Cc1ccc(-c2ccc3c(c2)COC2(CCN(C)CC2)O3)o1	-4.5	-0.5	4.4	-0.2	/	/
COc1ccc(C(=O)NC(C)c2ccccc2Cl)cc1OC1CCN(C(C)=O)CC1 (stereo not given)	14.9	0.2	14.3	0.0	/	/
